Broadly, the AC50 is the midpoint of the concentration-response curve, whichever way the signal moves.

Where a structure was tested more than once in an assay, its records may differ in their call. Active and inactive are the calls of the source. How the source made its calls: active means hit-call score of the fitted dose curve at least 0.9, where 1 is the maximum; inactive means score below 0.9.

We go through 14 compounds from PubChem BioAssay (EPA / NIEHS).

Read-out in assay [1]: Macrophage colony-stimulating factor (MCSF), CSF1 (gene 1435)
Kind of assay: BSK_hDFCGF_MCSF: BioMAP Diversity Plus: hDFCGF Assay for Macrophage colony-stimulating factor (MCSF) Biomarker Activity (AID 2283060). The conditions noted are these: primary human foreskin fibroblasts; actives raise or lower the signal. The gist of the method:
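M-CSF levels, determined by ELISA, are taken at 24 h after dosing human skin fibroblasts. Responses in either direction are fitted with DMSO serving as the baseline.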

Assay [2] is described as follows: BSK_hDFCGF_SRB: Viability Assessment in the BioMAP Diversity Plus: hDFCGF Assay (AID 2283061).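 Further: cells exposed to compound for 24 h before the read.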 The conditions noted are these: primary human foreskin fibroblasts. A digest of the protocol:
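Cells were dosed with test chemical, cultured 24 h, fixed with 10% TCA, then stained with 0.1% SRB and read at 560 nm. The fibroblasts were human foreskin primary cells, and DMSO served as baseline.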

Read-out in assay [3]: TIMP metallopeptidase inhibitor 1 (TIMP1), TIMP1 (gene 7076)
Kind of assay: BSK_hDFCGF_TIMP1: BioMAP Diversity Plus: hDFCGF Assay for TIMP metallopeptidase inhibitor 1 (TIMP1) Biomarker Activity (AID 2283062). The conditions noted are these: primary human foreskin fibroblasts; actives raise or lower the signal. The gist of the method:
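Fibroblasts from human foreskin are treated with test chemical and harvested at 24 h. TIMP-1 is quantified by ELISA, and gain or loss of signal is scored against DMSO.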

Read-out in assay [4]: Monokine induced gamma interferon (MIG), CXCL9 (gene 4283)
Kind of assay: BSK_hDFCGF_MIG: BioMAP Diversity Plus: hDFCGF Assay for Monokine induced gamma interferon (MIG) Biomarker Activity (AID 2283063). Conditions: primary human foreskin fibroblasts; actives raise or lower the signal. The gist of the method:
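MIG signal, determined by ELISA, reflects 24 h chemical exposure of human skin primary fibroblasts. DMSO serves as negative control and baseline.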

Read-out in assay [5]: Matrix Metallopeptidase 1 (MMP1), MMP1 (gene 4312)
Kind of assay: BSK_hDFCGF_MMP1: BioMAP Diversity Plus: hDFCGF Assay for Matrix Metallopeptidase 1 (MMP1) Biomarker Activity (AID 2283064). Conditions: primary human foreskin fibroblasts; actives raise or lower the signal. The gist of the method:
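hDFCGF primary fibroblasts (human foreskin); chemical added; 24 h; MMP1 by ELISA; bidirectional fit vs DMSO.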

Read-out in assay [6]: Vascular cell adhesion molecule 1 (VCAM1), VCAM1 (gene 7412)
The experiment in a line: BSK_hDFCGF_VCAM1: BioMAP Diversity Plus: hDFCGF Assay for Vascular cell adhesion molecule 1 (VCAM1) Biomarker Activity (AID 2283065).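 On AC50: VCAM-1 protein level quantified by ELISA after 24 h chemical exposure.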 The conditions noted are these: primary human foreskin fibroblasts; actives raise or lower the signal. A digest of the protocol:
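Cells are dosed, cultured for 24 h, then VCAM-1 is quantified by ELISA; signal increases and decreases are both fitted relative to DMSO.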

Read-out in assay [7]: Plasminogen activator inhibitor-1 (PAI1), SERPINE1 (gene 5054)
Kind of assay: BSK_hDFCGF_PAI1: BioMAP Diversity Plus: hDFCGF Assay for Plasminogen activator inhibitor-1 (PAI1) Biomarker Activity (AID 2283066). The conditions noted are these: primary human foreskin fibroblasts; actives raise or lower the signal. The gist of the method: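 PAI-1 levels, determined by ELISA, served as the endpoint in human foreskin fibroblast cultures exposed to compound for 24 h, with DMSO as baseline.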

Read-out in assay [8]: Interferon-gamma inducible Protein 10 (IP10), CXCL10 (gene 3627)
The experiment in a line: BSK_KF3CT_IP10: BioMAP Diversity Plus: KF3CT Assay for Interferon-gamma inducible Protein 10 (IP10) Biomarker Activity (AID 2283068). The conditions noted are these: primary human keratinocytes with fibroblasts; actives raise or lower the signal. A digest of the protocol:
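KF3CT co-culture (keratinocytes + foreskin fibroblasts), 24 h compound, IP-10 by ELISA; bidirectional fit vs DMSO baseline.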

Assay [9] can be described thus: BSK_KF3CT_SRB: Viability Assessment in the BioMAP Diversity Plus: KF3CT Assay (AID 2283069).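 Further: total protein by sulforhodamine B staining as a cytotoxicity measure; read 24 h after compound addition; fitted for both signal gain and loss against DMSO baseline.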 Conditions: primary human keratinocytes with fibroblasts. A digest of the protocol:
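Keratinocytes co-cultured with foreskin fibroblasts (human primary); chemical added, 24 h; fix 10% TCA, stain 0.1% SRB, A560. Bidirectional fit vs DMSO.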

On to `COc1nc(C)nc(NC(=O)NS(=O)(=O)c2ccccc2Cl)n1`, for which the result in assay [1], in [2], in assay [3], in assay [4], in assay [5] and in assay [6] was inactive. In addition, the outcome in assay [7], in assay [8] and in assay [9] was inactive. For the same compound, the AC50 in assay [8] was 0.148 µM (active).
Consider `COc1ccc(C(c2ccc(OC)cc2)C(Cl)(Cl)Cl)cc1`, for which the AC50 in assay [1] is 9.16 µM (active); in assay [2], 11 µM (active); in assay [5], 5.09 µM (active); in assay [6] it was 20 µM (active); in assay [7], 14.7 µM (active); in assay [9], 8.76 µM (active). For the same compound, the result in assay [3], in assay [4] and in assay [8] was inactive.
For the compound `CCNc1nc(Cl)nc(NCC)n1`, the result in assay [1], in assay [2], in assay [3], in assay [4], in assay [5] and in [6] was inactive. The result in assay [7], in [8] and in [9] was inactive.
As for `CCON=C(CC)C1=C(O)CC(c2c(C)cc(C)cc2C)CC1=O` (configuration not stated), the outcome in assay [1], in assay [2], in assay [3], in assay [4], in [5] and in assay [6] was inactive. Besides, the outcome in assay [7], in [8] and in assay [9] was inactive.
For `CCc1nn(C)c(C(=O)NCc2ccc(C(C)(C)C)cc2)c1Cl`, the AC50 was 23.9 µM (active) in assay [1]; 27.5 µM (active) in [2]; 32.1 µM (active) in [3]; 33.7 µM (active) in [4]; 32.2 µM (active) in assay [5]; 20 µM (active) in assay [6]. In addition, the AC50 is 15.5 µM (active) in [7], 18.7 µM (active) in [8] and 32.4 µM (active) in assay [9].
Regarding `Cc1c(F)c(F)c(COC(=O)C2C(/C=C(\Cl)C(F)(F)F)C2(C)C)c(F)c1F` (configuration not stated), the AC50 is 3.03 µM (active) in [1] and 1.22 µM (active) in assay [5]. For the same compound, the result in assay [2], in [3], in assay [4], in assay [6], in [7] and in assay [8] was inactive. In addition, the outcome in assay [9] was inactive.
On to `CC(C)C1(C)N=C(c2nc3ccccc3cc2C(=O)O)NC1=O` (configuration not stated), for which the result in [1], in assay [2], in [3], in assay [4], in assay [5] and in assay [6] was inactive. Also, the result in assay [7], in assay [8] and in [9] was inactive.
`CCCCNC(=O)n1c(NC(=O)OC)nc2ccccc21`: the result in assay [1], in assay [2], in [3], in assay [4], in [6] and in [7] was inactive. Moreover, the result in assay [8] and in [9] was inactive. In addition, the AC50 in assay [5] was 11.3 µM (active).
With `CCCC1COC(Cn2cncn2)(c2ccc(Cl)cc2Cl)O1` (configuration not stated), the outcome in [1], in assay [2], in [3], in [4], in [5] and in [6] was inactive. Further, the result in assay [7], in [8] and in assay [9] was inactive.
Take `CCOC(=O)CC(SP(=S)(OC)OC)C(=O)OCC` (configuration not stated): the outcome in assay [1], in assay [2], in [3], in assay [4], in assay [5] and in [6] was inactive. Moreover, the result in assay [7], in assay [8] and in [9] was inactive.
Turning to `CON(C)C(=O)Nc1ccc(Cl)c(Cl)c1`, the result in [1], in assay [2], in [3], in [4], in assay [5] and in assay [6] was inactive. For the same compound, the outcome in assay [7], in [8] and in assay [9] was inactive.
Consider `N#Cc1cc(Br)c(O)c(Br)c1`, for which the result in assay [1], in [2], in assay [3], in [4], in assay [5] and in assay [6] was inactive. Moreover, the outcome in assay [7], in assay [8] and in [9] was inactive.
Take `CCOc1cc(Oc2ccc(C(F)(F)F)cc2Cl)ccc1[N+](=O)[O-]`: the AC50 in [1] is 6.77 µM (active); in [5], 2.89 µM (active); in assay [7] it was 5.49 µM (active). Also, the result in assay [2], in [3], in assay [4], in assay [6], in assay [8] and in assay [9] was inactive.
Regarding `CCOP(=S)(OCC)SCn1c(=O)oc2cc(Cl)ccc21`, the AC50 in assay [1] was 14.3 µM (active); in assay [5], 2.15 µM (active); in [6], 15.6 µM (active); in assay [7], 13.8 µM (active). The outcome in [2], in assay [3], in [4], in [8] and in assay [9] was inactive.
